From PubChem BioAssay AID2202241 (National Center for Advancing Translational Sciences (NCATS), 2025)
Calls of active or inactive are those of the source. No rule for the calls is given here. Square brackets hold non-standard residues; d marks the D form. Peptide text beside a SMILES is read from it. * marks the point of attachment. Dolaproine = CO[C@@H]([C@@H]1CCCN1)[C@@H](C)C(=O)O; Dil = CC[C@H](C)[C@H](NC)[C@@H](CC(=O)O)OC; NMe2Val = CC(C)[C@@H](C(=O)*)N(C)C; X1 = C[C@@H](N*)[C@@H](O)c1ccccc1; NMeV = CN[C@H](C(=O)O)C(C)C

Test: Identification of antibody-drug conjugate (ADC) payloads which are substrates of ATP-binding cassette drug efflux transporters: cell line panel data
Details: 99 cancer cell line panel, CellTiter-Glo viability, 48 h; active compounds read low
Text: Antibody-drug conjugates (ADCs) feature an antibody recognizing a specific protein joined to a potent toxic payload. Numerous antibody-drug conjugates have received FDA approval; however, clinical resistance arises. Resistance mechanisms include decreased expression or mutation of the antibody target, impaired payload release, or increased expression of ATP-binding cassette (ABC) efflux transporters associated with multidrug resistance. We therefore sought to characterize the activity of ADC payloads across a broad set of cancer cell lines. We performed a high-throughput screen with 27 common ADC payloads against a panel of 99 cell lines to assess sensitivity to various payloads. Duocarmycin DM and PNU-159682 were exquisitely toxic across the panel of cancer cell lines of varying origins. These findings highlight the potentially broad applicability of Duocarmycin DM and PNU-159682 as ADC payloads in future ADC development.
Compounds were sourced from Levena Biopharma (San Diego, CA), Selleck Chem (Houston, TX), ChemieTek (Indianapolis, IN), or Microsource Discovery Systems (Gaylordsville, CT). Cell line sources and culture conditions were as follows: CAL-27 (ATCC: CRL-2095) and Hs 766T (ATCC: HTB-134) were grown in DMEM media +10% FBS. RKO (ATCC: CRL-2577), A-427 (ATCC: […]), BT-20 (ATCC: HTB-19), Detroit562 (ATCC: CCL-138), HARA-B (Cytion: 300465), PA-1 (ATCC: CRL-1572), TCCSUP (ATCC: […]), UM-UC-3 (ATCC: CRL-1749), and WI-38 (ATCC: CCL-75) were grown in EMEM media +10% FBS. AGS (ATCC: CRL-1739) was grown in F12K media +10% FBS. JJN-3 (DSMZ: ACC 541) was grown in IMDM media +20% FBS. 769-P (ATCC: CRL-1933), 786-O (ATCC: CRL-1932), A-375 (ATCC: CRL-1619), A-431 (ATCC: CRL-1555), A-549 (ATCC: CCL-185), A2780 (Cytion: 300491), ACHN (ATCC: CRL-1611), BT-474 (ATCC: HTB-20), BT-549 (ATCC: HTB-122), CCRF-CEM (ATCC: CCL-119), Daudi (ATCC: CCL-213), HaCaT (Cytion: 300493), HCC38 (ATCC: CRL-2314), HCC827 (ATCC: CRL-2868), HCT15 (ATCC: CCL-225), HEL 92.1.7 (ATCC: TIB-180), Hs 352.Sk (ATCC: CRL-7250), Hs578T (ATCC: HTB-126), HT-1080 (ATCC: CCL-121), HuCC-T1 (Riken Bioresource Center: RCB1960), HuP-T3 (DSMZ: ACC 259), HuP-T4 (DSMZ: ACC 223), IM-9 (ATCC: CCL-159), JJ012 (Gift: Karina Galoian (University of Miami)), JM-1 (ATCC: CRL-10423), K-562 (ATCC: CCL-243), Kasumi-3 (ATCC: CRL-2725), KMS-12-BM (DSMZ: ACC 551), LOUCY (ATCC: CRL-2629), LoVo (ATCC: CCL-229), MCF-7 (ATCC: HTB-22), MDA-MB-231 (ATCC: HTB-26), MDA-MB-436 (ATCC: HTB-130), MDA-MB-468 (ATCC: HTB-132), MIA PaCa-2 (ATCC: CRL-1420), MM1.R (ATCC: CRL-2975), MM1.S (ATCC: CRL-2974), NALM-6 (ATCC: CRL-3273), NCI-H1299 (ATCC: CRL-5803), NCI-H1355 (ATCC: CRL-5865), NCI-H1395 (ATCC: CRL-5868), NCI-H1437 (ATCC: CRL-5872), NCI-H2122 (ATCC: CRL-5985), NCI-H2170 (ATCC: CRL-5928), NCI-H226 (ATCC: CRL-5826), NCI-H23 (ATCC: CRL-5800), NCI-H322M (NIH: NCI-60), NCI-H460 (ATCC: HTB-177), NCI-H522 (ATCC: CRL-5810), NCI-H929 (ATCC: CRL-3580), NIH 3T3 (ATCC: CRL-1658), OCI-M2 (DSMZ: ACC 619), OPM-2 (DSMZ: ACCC 50), OVCAR-3 (ATCC: HTB-161), OVCAR-4 (Gift: Phil Lorenzi MD Anderson), OVCAR-8 (Gift: Phil Lorenzi MD Anderson), Panc 10.05 (ATCC: CRL-2547), PANC-1 (ATCC: CRL-1469), Pfeiffer (ATCC: CRL-2632), PL45 (ATCC: CRL-2558), PSN1 (ATCC: CRL-3211), Raji (ATCC: CCL-86), RD (Gift: Mari Yohe NCI), RPMI-8226 (ATCC: CRM-CCL-155), RS4;11 (ATCC: CRL-1873), SK-BR-3 (ATCC: HTB-30), SK-MEL-28 (ATCC: HTB-72), SMS-CTR (Gift: Mari Yohe NCI), SNU-16 (ATCC: CRL-5974), SU-DHL-8 (ATCC: CRL-2961), SU.86.86 (ATCC: CRL-1837), SW1990 (ATCC: CRL-2172), SW403 (ATCC: CCL-230), SW480 (ATCC: CCL-228), SW579 (ATCC: HTB-107), T-47D (ATCC: HTB-133), T24 (ATCC: HTB-4), and U-937 (ATCC: CRL-1593.2) were grown in RPMI +10% FBS. U266B1 (ATCC: TIB-196) were grown in RPMI +15% FBS. ME-1 (ATCC: HB-119), MOLM-13 (DSMZ: ACC 554), AMO1 (DSMZ: ACC 538), MOLP-8 (DSMZ: ACC 569), MV4-11 (ATCC: CRL-9591), PL-21 (DSMZ: ACC 536), and L-363 (DSMZ: ACC 49) were grown in RPMI +20% FBS. […]

| Structure (SMILES) | viability AUC |
| --- | --- |
| CC[C@H](C)[C@@H]([C@@H](CC(=O)N1CCC[C@H]1[C@H](OC)[C@@H](C)C(=O)N[C@H](C)[C@@H](O)c1ccccc1)OC)N(C)C(=O)[C@@H](NC(=O)[C@@H](NC)C(C)C)C(C)C (H-[NMeV]V[Dil][Dolaproine]-X1) | 816 (active) |
| COc1cc2cc(c1Cl)N(C)C(=O)C[C@H](OC(=O)[C@H](C)N(C)C(=O)CCC(C)(C)S)[C@]1(C)OC1[C@H](C)C1C[C@@](O)(NC(=O)O1)[C@H](OC)/C=C/C=C(\C)C2 (stereo partly specified) | 777 (active) |
| CC[C@H](C)[C@@H]([C@@H](CC(=O)N1CCC[C@H]1[C@H](OC)[C@@H](C)C(=O)N[C@@H](Cc1ccccc1)C(=O)O)OC)N(C)C(=O)[C@@H](NC(=O)[C@H](C(C)C)N(C)C)C(C)C (NMe2Val-V[Dil][Dolaproine]F-OH) | 932 (active) |
| CC[C@H](C)[C@@H]1NC(=O)CNC(=O)[C@H]2Cc3c([nH]c4cc(O)ccc34)S(=O)C[C@H](NC(=O)CNC1=O)C(=O)N[C@@H](CC(N)=O)C(=O)N1C[C@H](O)C[C@H]1C(=O)N[C@@H]([C@@H](C)[C@@H](O)CO)C(=O)N2 (stereo partly specified) | 992 (active) |
| CC[C@H](C)[C@@H]([C@@H](CC(=O)N1CCC[C@H]1[C@H](OC)[C@@H](C)C(=O)N[C@H](C)[C@@H](O)c1ccccc1)OC)N(C)C(=O)[C@@H](NC(=O)[C@H](C(C)C)N(C)C)C(C)C | 699 (active) |
| COc1cc2cc(c1Cl)N(C)C(=O)C[C@H](OC(=O)[C@H](C)N(C)C(=O)CCS)[C@]1(C)OC1[C@H](C)C1C[C@@](O)(NC(=O)O1)[C@H](OC)/C=C/C=C(\C)C2 (stereo partly specified) | 817 (active) |
| COc1cccc2c1C(=O)c1c(O)c3c(c(O)c1C2=O)C[C@@](O)(C(=O)CO)CC3OC1CC(N2CCOC(OC)C2)C(O)C(C)O1 (stereo partly specified) | 666 (active) |
| CC[C@H](C)[C@H](NC(=O)[C@H]1CCCCN1C)C(=O)N(C)[C@H](C[C@@H](OC(C)=O)c1nc(C(=O)N[C@@H](Cc2ccccc2)C[C@H](C)C(=O)O)cs1)C(C)C | 793 (active) |
| CC[C@H](C)[C@H](NC(=O)[C@H]1CCCCN1C)C(=O)N(C)[C@H](C[C@@H](OC(C)=O)c1nc(C(=O)O)cs1)C(C)C | 982 (active) |
| COc1cc2cc(C(=O)N3C[C@@H](CCl)c4c3cc(O)c3ccccc43)[nH]c2c(OC)c1OC | 654 (active) |
| COc1cc2cc(c1Cl)N(C)C(=O)C[C@H](OC(=O)C(C)C)[C@]1(C)O[C@H]1[C@H](C)[C@@H]1C[C@@](O)(NC(=O)O1)[C@H](OC)C=CC=C(C)C2 | 756 (active) |
